Source: PubChem BioAssay (several laboratories)
PfHsp40 yeast = compounds rescuing yeast from Plasmodium falciparum HSP40 toxicity; S. cerevisiae expressing PfHsp40, growth rescue, ATP luminescence; growth rescue, % at 12.5 µM; 340,000 tested, 0.68% active; AID 504582; in the data active means growth rescue above about 28%, passing the limit was not always enough;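 further: yeast W303a lacking pdr1 and pdr3 grown in galactose medium; growth measured after three days at 30 °C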
Sa RN4220 lethal = S. aureus RN4220 growth inhibition | 330,000 tested, 0.33% active | AID 1259311 | inhibition, % (concentration not given with the values) | OD600, 16 h; in the data active means inhibition above about 85%
BH1578 lux ind = inducers of Vibrio cholerae quorum light production without autoinducers; V. cholerae BH1578 lux reporter, luminescence, 6 h; activation, % at 18.7 µM; 350,000 tested, 0.16% active; in the data active means activation mostly above about 9.7%, no sharp cut-off
ugtP null kill = kills S. aureus RN4220 lacking UgtP; AID 1259309; 330,000 tested, 0.54% active; S. aureus RN4220 ugtP deletion, OD600 growth, 16 h; growth inhibition, % (test concentration not listed); in the data active means growth inhibition above about 68%
Mtb bLac sens = beta-lactam sensitization of Mtb H37Rv; inhibition, % at 25 µM; 330,000 tested, 0.27% active; M. tuberculosis H37Rv growth with meropenem, percent inhibition; AID 434955; call rule not given here;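 further: growth measured after seven days incubation then overnight dye step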
Large screens that a line does not name were inactive. Only some compounds are listed: those with a hit (about 1.2% of all), similar ones and a draw of the others.

COc1ccc(CC(C)=NNC(=O)c2c[nH]c3ccccc23)cc1OC	none (no result: PfHsp40 yeast, BH1578 lux ind, Mtb bLac sens)
Cc1ccc(C(=O)CN2C(=O)c3ccccc3S2(=O)=O)cc1	none (no result: Sa RN4220 lethal, ugtP null kill)
CC(=NNC(=O)c1ccc2c(c1)OCO2)c1ccco1	none (no result: PfHsp40 yeast, BH1578 lux ind, Mtb bLac sens)
O=C(Nc1ccc(NC(=S)NC(=O)c2ccccc2F)cc1)c1cccs1	PfHsp40 yeast inconclusive
O=[N+]([O-])c1cc2oc3c(c2c(C=NCc2ccncc2)c1O)CCCC3	PfHsp40 yeast 48 (no result: Mtb bLac sens)
COC(=O)c1sc2nc(-c3ccco3)ccc2c1N	none
COc1cccc(C(=O)NC(=S)Nc2ccccc2N2CCCC2)c1	ugtP null kill 91
COC(=O)C1=C(c2ccc(F)cc2F)CC2CCC1N2C(=O)NCCOc1ccccc1 (stereo unspecified)	none (no result: PfHsp40 yeast, BH1578 lux ind, Mtb bLac sens)
CN1CCC(=O)N(C(CSc2ccccc2)Cc2ccccc2)CC1 (stereo unspecified)	none (no result: PfHsp40 yeast, BH1578 lux ind, Mtb bLac sens)
CCCOc1ccc(CSCCNC(=S)Nc2ccccc2)cc1	PfHsp40 yeast 216
CC(=O)Nc1ccc2nc(NC(=O)c3ccco3)sc2c1	none
COc1ccc(NC(=O)C(C#N)=Cc2cc(OC)c(OCc3ccc(C(=O)O)cc3)cc2Br)cc1	none (no result: PfHsp40 yeast, BH1578 lux ind, Mtb bLac sens)
ClC(Cl)(Cl)c1nc(NN=Cc2ccncc2)c2ccccc2n1	none (no result: PfHsp40 yeast, BH1578 lux ind, Mtb bLac sens)
O=C(Cc1ccccc1)NC1CCCCC1	none (no result: PfHsp40 yeast, Sa RN4220 lethal, ugtP null kill, Mtb bLac sens)
CCC(C)C1CNCCN1CCc1cccc(F)c1 (stereo unspecified)	none (no result: PfHsp40 yeast, BH1578 lux ind, Mtb bLac sens)
O=C1NC(=S)SC1=Cc1ccc(Cl)cc1	Sa RN4220 lethal 95, ugtP null kill 99 (no result: Mtb bLac sens)
CCCCn1c(=O)c(C(=O)NC(C)c2ccccc2)c(O)c2ccccc21 (stereo unspecified)	none
COc1ccccc1-n1c(/C=C/c2ccc(O)cc2)nc2ccccc2c1=O	none
c1ccc(CCc2ccc3n2Cc2cnnn2-c2ccccc2-3)cc1	none (no result: Sa RN4220 lethal, ugtP null kill, Mtb bLac sens)
CC1CCCN(c2ccc([N+](=O)[O-])cc2C(=O)c2ccccc2)C1 (stereo unspecified)	ugtP null kill 87
CS(=O)(=O)N1CCN(c2ccccc2NC(=O)c2ccc([N+](=O)[O-])o2)CC1	Sa RN4220 lethal 99.8
COc1cc(-c2cc[n+](C)cc2)ccc1O	PfHsp40 yeast 67
COCCCn1c(C(=O)NCCN2CCOCC2)cc2c(=O)n3ccccc3nc21	PfHsp40 yeast 44
O=[N+]([O-])c1ccc(S(=O)Cc2ccccc2)c([N+](=O)[O-])c1 (stereo unspecified)	PfHsp40 yeast 253.2 (no result: Sa RN4220 lethal, ugtP null kill, Mtb bLac sens)
O=C(NNC(=O)C1CCN(S(=O)(=O)c2ccc(Cl)cc2)CC1)c1ccc(Cl)cc1	none
CCCC1CCC(c2ccc(C(=O)NN)cc2)CC1 (stereo unspecified)	ugtP null kill 98
CCOC(=O)C1CCCN(C2CC(=O)N(c3ccccc3)C2=O)C1 (stereo unspecified)	none
COc1ccccc1OCCNC(=O)c1ccc(Br)cc1	PfHsp40 yeast 168
CC(C)CC(=O)NC(=S)Nc1ccc(N2CCN(C(=O)c3cccs3)CC2)cc1	ugtP null kill 96 (no result: Mtb bLac sens)
CC(=O)C(=NNc1ccc(Cl)cc1Cl)Sc1cccc2cccnc12	ugtP null kill 85 (no result: PfHsp40 yeast, BH1578 lux ind, Mtb bLac sens)
COc1ccc(S(=O)(=O)Nc2ccc3c(c2)C(=O)N(C(C)CO)CC(C)C(CN(C)S(=O)(=O)c2ccccc2)O3)cc1 (stereo unspecified)	none (no result: PfHsp40 yeast, BH1578 lux ind, Mtb bLac sens)
Cc1ccc(CN2C(=O)CCC2C(=O)NC(C)C)cc1 (stereo unspecified)	PfHsp40 yeast 77.6
COc1ccc(NC(=O)C=Cc2ccc(Br)o2)cn1	none (no result: PfHsp40 yeast, BH1578 lux ind, Mtb bLac sens)
CCOC(=O)C(=NNc1cc(Cl)ccc1Cl)N1CC(C)OC(C)C1 (stereo unspecified)	none (no result: PfHsp40 yeast, BH1578 lux ind, Mtb bLac sens)
CCC1=C(OC(=O)N(CC)CC)N2C(=O)OC(=NCC3CC3)[C@]2(Cc2ccccc2)C2C1=CCC1C(=O)N(c3ccccc3)C(=O)C12 (stereo partly specified)	none (no result: PfHsp40 yeast, BH1578 lux ind, Mtb bLac sens)
CCCCCCOC(=O)CCn1[nH]c(=O)c2ccccc2c1=O	PfHsp40 yeast 136
O=C(CC1CC=CCC(NC(=O)OCC2c3ccccc3-c3ccccc32)C(=O)OCC2CCCN2C1=O)NCCO (stereo unspecified)	none (no result: PfHsp40 yeast, BH1578 lux ind, Mtb bLac sens)
CCCCCCc1ccc(-c2ncc(N)cn2)cc1	ugtP null kill 100
O=C(CCN1C(=O)c2ccccc2C1=O)NC(=S)Nc1cccc(Cl)c1	PfHsp40 yeast 66
O=c1c2ccccc2nc(/C=C/c2ccccc2)n1-c1ccc(O)cc1	none
O=C(C[n+]1cc(Br)cc2ccccc21)c1ccccc1	PfHsp40 yeast 49
C/C(=N\Nc1nccnc1Cl)c1c(F)c(F)c(F)c(F)c1F	PfHsp40 yeast 59 (no result: Sa RN4220 lethal, ugtP null kill)
O=[N+]([O-])c1ccccc1S(=O)(=O)Nc1ccc(S(=O)(=O)Nc2nccs2)cc1	ugtP null kill 94.9
O=C(c1ccco1)N(CC1CCCO1)c1nc(-c2ccccc2)cs1 (stereo unspecified)	ugtP null kill 86
COc1cccc(C(=O)NC2CCSC2=O)c1 (stereo unspecified)	none
O=C1c2ccccc2NC(c2ccco2)N1O (stereo unspecified)	none
COc1ccccc1/C=C1\SC(=S)N(NS(=O)(=O)c2ccc(C)cc2)C1=O	PfHsp40 yeast 32, Sa RN4220 lethal 96
COc1ccc(N(N=C2Sc3ccccc3C2=O)C(C)=O)cc1	none (no result: PfHsp40 yeast, BH1578 lux ind, Mtb bLac sens)
C=CCCCCCCCCC(=O)N1CCN(c2cc3c(cc2F)c(=O)c(C(=O)O)cn3CC)CC1	ugtP null kill 93
CCOc1ccc(Nc2nc(N3CCCCC3)nc(N3CCCCC3)n2)cc1	ugtP null kill 92
CCC(=NNC(=O)c1cc(C2CC2)[nH]n1)c1ccccc1	none (no result: PfHsp40 yeast, BH1578 lux ind, Mtb bLac sens)
O=C(Nc1ccc(Cl)c(Cl)c1)Nc1ccc(Br)cc1F	Sa RN4220 lethal 100, ugtP null kill 99
COc1cc(OC)cc(N2C(=O)CC(N3CCC(C(=O)N4CCCCC4)CC3)C2=O)c1 (stereo unspecified)	PfHsp40 yeast 67
CC(=O)NC(CC(=O)NC(CCC(=O)O)C(=O)O)C(=O)O (stereo unspecified)	none (no result: PfHsp40 yeast, BH1578 lux ind, Mtb bLac sens)
COC(=O)CCc1c(C)[nH]c(=S)[nH]c1=O	none
CC(NC(=O)c1nc[nH]c1C(=O)NCC(=O)OC(C)(C)C)c1ccccc1 (stereo unspecified)	none (no result: PfHsp40 yeast, BH1578 lux ind, Mtb bLac sens)
O=C(CC1CC=CCCCC(=O)OCC2CCCN2C1=O)NCCO (stereo unspecified)	none (no result: PfHsp40 yeast, BH1578 lux ind, Mtb bLac sens)
Cc1c(CCC(=O)O)c(=O)oc2c(C)c3occ(-c4ccc(Br)cc4)c3cc12	none
Cc1ccc(-n2nnnc2SC(C(=O)c2c[nH]c3ccccc23)c2ccccc2)cc1 (stereo unspecified)	ugtP null kill 90
